In PubChem BioAssay one finds z-score and composite z-score data, which are given here for four compounds.

The source made the active and inactive calls.

Test [1] in a line: E. coli DRC41 culture turbidity changes, primary screen, E. coli filamentation inducer project, strain DRC41, OD650, 48 h (AID 1152).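 Also: E. coli MC1000 strain DRC41 lacking acrAB efflux pump and sulA.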 The settings on record: E. coli DRC41 (acrAB sulA), higher = more signal, called active from +8 up or from −8 down.
Test [2] can be described thus: small-molecule binders of probe aLefty1, primary screen, biochemical, small-molecule microarray, 635/667 nm fluorescence (AID 1153).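 Also: score merges spot fluorescence with signal-to-noise ratio from the scanned slide images.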 The settings on record: higher = more signal.
Test [3] is described as follows: PSAC antagonists in infected red cells, primary screen, cell-based, P. falciparum Indochina, OD700, 1 h (AID 1154). The following applies: P. falciparum Indochina infected RBC osmotic lysis, higher = more signal, called active from +8 up or from −8 down.
The nature of test [4]: PSAC antagonists in infected red cells, primary screen, cell-based, P. falciparum Indochina, OD700, 2 h (AID 1155).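 Also: lysis reports solute entry through the parasite surface anion channel PSAC; channel blockers reduce lysis of infected cells.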 The following applies: P. falciparum Indochina infected erythrocytes, osmotic lysis OD700; higher = more signal, called active from +8 up or from −8 down.
A short description of test [5]: osmotic lysis modulators in infected erythrocytes, primary screen, PSAC antagonist project, cell-based, P. falciparum Indochina, OD700, 3 h (AID 1156). The following applies: higher = more signal, called active from +8 up or from −8 down.
Test [6] can be described thus: PSAC antagonists in infected red cells, primary screen, cell-based, P. falciparum Indochina, OD700, 18 h (AID 1157). The settings on record: P. falciparum Indochina infected erythrocytes, osmotic lysis OD700, 18 h; higher = more signal, called active from +8 up or from −8 down.
A short description of test [7]: modulators of S6 phosphorylation in cells, primary screen, cell-based, A549, cytoblot, luminescence, serum-stimulated (AID 1158).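 Also: serum-stimulated A549 lung adenocarcinoma cells; signal is phosphorylated S6 detected by cytoblot immunostaining with HRP secondary.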 The following applies: A549 phospho-S6 cytoblot, 5 h, higher = more signal.
In test [8] the target is NADPH oxidase 2 (Homo sapiens) (UniProt P04839). The test is described as follows: NOX2-dependent H2O2 signal modulators, primary screen, NOX inhibitor project, cell-based, HEK293-NOX2, PMA-stimulated, Amplex Red fluorescence (AID 1159). Also: test concentration not given here. The following applies: 45 min, higher = more signal, called active from +8 up or from −8 down.
NADPH oxidase 2 (Homo sapiens), sequence (P04839 whole entry, looked up): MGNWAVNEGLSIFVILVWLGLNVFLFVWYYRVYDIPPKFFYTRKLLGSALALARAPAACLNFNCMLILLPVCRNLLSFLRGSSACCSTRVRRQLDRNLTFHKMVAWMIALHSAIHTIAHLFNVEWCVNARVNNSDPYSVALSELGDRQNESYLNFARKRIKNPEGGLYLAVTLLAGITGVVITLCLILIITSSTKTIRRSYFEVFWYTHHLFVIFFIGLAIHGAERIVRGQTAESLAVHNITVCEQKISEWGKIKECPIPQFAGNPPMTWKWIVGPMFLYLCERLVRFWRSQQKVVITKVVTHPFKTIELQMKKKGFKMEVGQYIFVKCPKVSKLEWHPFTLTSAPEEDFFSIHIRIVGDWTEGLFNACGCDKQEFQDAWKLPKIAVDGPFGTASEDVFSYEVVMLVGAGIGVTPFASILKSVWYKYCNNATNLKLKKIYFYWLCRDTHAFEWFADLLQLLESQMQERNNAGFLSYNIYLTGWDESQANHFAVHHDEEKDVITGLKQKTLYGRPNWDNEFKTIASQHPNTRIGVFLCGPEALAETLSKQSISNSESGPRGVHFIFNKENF
Test [9] concerns the target NADPH oxidase 4 (Homo sapiens) (UniProt Q9NPH5). The test is described as follows: NOX4-dependent H2O2 signal modulators, primary screen, NOX inhibitor project, cell-based, HEK293-NOX4, tetracycline-induced, Amplex Red fluorescence (AID 1160). The following applies: 45 min, higher = more signal, called active from +8 up or from −8 down.
The target in test [10] is NADPH oxidase 5 (Homo sapiens) (UniProt Q96PH1). The test is described as follows: NOX5-dependent H2O2 signal modulators, primary screen, NOX inhibitor project, cell-based, HEK293-NOX5, Amplex Red fluorescence (AID 1161). The settings on record: HEK293-NOX5, ionomycin, 45 min, higher = more signal.
NADPH oxidase 5 (Homo sapiens), sequence (Q96PH1 whole entry, looked up): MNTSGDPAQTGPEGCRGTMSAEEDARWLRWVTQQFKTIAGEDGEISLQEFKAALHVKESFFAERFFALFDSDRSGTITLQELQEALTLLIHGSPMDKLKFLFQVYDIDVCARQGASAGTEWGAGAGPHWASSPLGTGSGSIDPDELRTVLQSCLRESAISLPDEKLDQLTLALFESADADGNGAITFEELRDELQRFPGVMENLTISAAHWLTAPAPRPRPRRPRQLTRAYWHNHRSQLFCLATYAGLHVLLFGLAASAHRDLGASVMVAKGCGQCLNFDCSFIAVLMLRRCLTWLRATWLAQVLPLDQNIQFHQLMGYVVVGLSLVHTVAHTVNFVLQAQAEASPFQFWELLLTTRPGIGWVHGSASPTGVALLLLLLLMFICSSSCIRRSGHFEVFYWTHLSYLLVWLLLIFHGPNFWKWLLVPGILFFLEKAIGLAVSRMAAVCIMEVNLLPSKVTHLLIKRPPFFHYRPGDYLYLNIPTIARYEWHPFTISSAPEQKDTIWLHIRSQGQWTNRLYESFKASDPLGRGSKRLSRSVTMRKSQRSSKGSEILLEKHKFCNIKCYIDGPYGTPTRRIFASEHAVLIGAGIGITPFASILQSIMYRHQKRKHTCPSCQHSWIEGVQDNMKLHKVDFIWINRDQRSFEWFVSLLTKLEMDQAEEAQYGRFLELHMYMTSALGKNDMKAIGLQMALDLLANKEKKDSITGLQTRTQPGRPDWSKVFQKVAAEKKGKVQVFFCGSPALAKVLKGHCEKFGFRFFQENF
A short description of test [11]: A549 cell viability effects, profiling panel, calcein-AM fluorescence, 48 h, basal (AID 1162). Also: test concentration not given here. The following applies: higher = more signal.
Test [12] is described as follows: adipocyte viability effects, profiling panel, cell-based, 3T3-L1 adipocytes, calcein-AM fluorescence, 48 h, basal (AID 1163). Also: test concentration not given here. The settings on record: 3T3-L1 adipocytes viability, higher = more signal.
Test [13] is described as follows: HepG2 cell viability effects, profiling panel, calcein-AM fluorescence, 48 h, basal (AID 1164). Also: test concentration not given here. The settings on record: higher = more signal.
The nature of test [14]: MM1S cell viability effects, profiling panel, calcein-AM fluorescence, 48 h, basal (AID 1165).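 Also: viability of MM1S multiple myeloma cells under basal unstimulated conditions; test concentration not given here.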 The settings on record: higher = more signal.
A short description of test [15]: basal RPMI8226 viability, no added stimulus, profiling panel, cell-based, calcein-AM fluorescence, 48 h, PK04 Diversity Set (AID 1166).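 Also: cells grown under basal conditions without added stimulus; test concentration not given here.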 The following applies: RPMI8226 myeloma viability, higher = more signal.
Test [16] can be described thus: basal HepG2 mitochondrial membrane potential changes, profiling panel, cell-based, JC-1 fluorescence, 24 h, 100 nL compound (AID 1167). Also: test concentration not given here. The following applies: higher = more signal.
A short description of test [17]: basal 3T3-L1 adipocyte mitochondrial potential changes, profiling panel, cell-based, JC-1 fluorescence, 3T3-L1 adipocytes, 24 h, 100 nL compound (AID 1168). Also: test concentration not given here. The following applies: JC-1 mitochondrial fluorescence, higher = more signal, called active from +8 up or from −8 down.
The nature of test [18]: basal RPMI8226 mitochondrial membrane potential changes, profiling panel, cell-based, JC-1 fluorescence, 24 h, 100 nL compound (AID 1169). Also: test concentration not given here. The settings on record: RPMI8226 myeloma, JC-1 mitochondrial potential fluorescence, higher = more signal.
Test [19] in a line: basal MM1S mitochondrial membrane potential changes, profiling panel, cell-based, JC-1 fluorescence, 24 h, 100 nL compound (AID 1170). Also: test concentration not given here. The settings on record: higher = more signal.
Test [20] is described as follows: A549 lung cancer cell viability effects, profiling panel, resazurin fluorescence, 24 h, PK04 Diversity Set (AID 1171). Also: test concentration not given here. The settings on record: higher = more signal, called active from +8 up or from −8 down. (Alamar Blue is a resazurin reagent that responds to reducing activity.)

NADPH oxidase 4 (Homo sapiens), sequence (Q9NPH5 whole entry, looked up): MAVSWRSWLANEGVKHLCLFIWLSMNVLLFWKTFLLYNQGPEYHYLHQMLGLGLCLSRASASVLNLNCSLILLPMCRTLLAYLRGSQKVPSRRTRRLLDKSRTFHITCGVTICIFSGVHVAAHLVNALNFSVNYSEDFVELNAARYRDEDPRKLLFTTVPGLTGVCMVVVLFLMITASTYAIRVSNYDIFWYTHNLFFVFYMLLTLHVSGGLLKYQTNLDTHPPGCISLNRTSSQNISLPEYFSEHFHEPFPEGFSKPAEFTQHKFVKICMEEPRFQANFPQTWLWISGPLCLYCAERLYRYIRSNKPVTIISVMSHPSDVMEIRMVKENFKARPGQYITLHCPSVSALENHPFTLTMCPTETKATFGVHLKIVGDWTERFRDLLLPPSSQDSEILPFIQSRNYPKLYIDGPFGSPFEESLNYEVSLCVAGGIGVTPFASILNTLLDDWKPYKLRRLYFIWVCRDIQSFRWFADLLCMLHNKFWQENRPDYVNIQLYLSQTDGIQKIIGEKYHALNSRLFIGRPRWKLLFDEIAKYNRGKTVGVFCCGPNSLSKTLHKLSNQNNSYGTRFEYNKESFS

For the compound `COc1ccc(C(O)C2C=CC3C(=O)N(c4ccccc4)C(=O)C3N2Nc2ccc([N+](=O)[O-])cc2)cc1OCc1ccccc1` (stereo not given), the z-score is -1.64 (inactive) in [1]; 14.2 (active) in test [3]; 2.71 (inactive) in [4]; 0.107 (inactive) in test [5]; 0.926 (inactive) in test [6]; -0.881 in test [7]. For the same compound, the z-score in [8] is 0.151 (inactive); in test [9] it was -0.18 (inactive); in [10], -1.29; in test [11] it was -0.805; in [12] it was -0.64; in test [13], -1.09. Further, the z-score in [14] is 0.324; in [15] it was -0.378; in [16] it was -0.608; in test [17], -1.46 (inactive); in [18] it was -0.215; in test [19], -0.693. Besides, in test [20], the z-score is 0.317 (inactive). For the same compound, in [2], the composite z-score stood at 1.55.

For the compound `C=C[C@@H](COC(C)=O)N(Cc1ccc([N+](=O)[O-])cc1)S(=O)(=O)c1ccc(Br)cc1`, the z-score is 2 (inactive) in test [1]; 7.66 (inactive) in test [3]; 0.824 (inactive) in test [4]; 2.31 (inactive) in [5]; 0.79 (inactive) in [6]; 0.354 in test [7]. Also, the z-score in test [8] was 0.495 (inactive); in [9] it was 0.851 (inactive); in test [10], -0.559; in test [11], 1.97; in test [12], -0.306; in [13] it was 0.452. For the same compound, the z-score in [14] is 1.3; in test [15] it was 0.647; in [16], 0.64; in test [17] it was 0.0569 (inactive); in test [18], 0.667; in test [19] it was 0.198. For the same compound, the z-score in test [20] was 2.05 (inactive). For the same compound, the composite z-score in [2] worked out at 0.0012.

Take `COc1ccc(C#Cc2ccc3c(c2)[C@]2(C(=O)N3)[C@H](c3ccc(O)cc3)N3[C@H](c4ccccc4)[C@H](c4ccccc4)OC(=O)[C@H]3[C@@H]2C(=O)NC[C@H](O)c2ccccc2)cc1`: the z-score in test [1] was 0.735 (inactive); in test [3], 1.1 (inactive); in test [4], 1.09 (inactive); in [5], 0.541 (inactive); in test [6] it was 0.859 (inactive); in [7], -0.193. In addition, the z-score in test [8] was 1.91 (inactive); in test [9] it was -0.0599 (inactive); in test [10], 0.22; in test [11], -1.1; in [12], 0.72; in [13], -0.513. For the same compound, the z-score is -3 in [14]; -4.58 in [15]; -1.8 in test [16]; 1.94 (inactive) in test [17]; -1.12 in test [18]; -1.3 in [19]. Further, the z-score in test [20] was -0.475 (inactive). In addition, the composite z-score in [2] is -0.021.

On to `NCCCCCCNC(=O)[C@H]1C[C@H]2C(=O)NCC(=O)N2[C@H]1c1cccc(OCCO)c1`, for which the z-score was 1.17 (inactive) in [1]; 1.68 (inactive) in [3]; -0.0225 (inactive) in test [4]; -1.63 (inactive) in [5]; 0.202 (inactive) in [6]; 0.384 in test [7]. The z-score in test [8] is 0.719 (inactive); in [9], 0.513 (inactive); in test [10] it was 1.36; in test [11] it was 2.15; in test [12] it was -0.143; in test [13], 0.674. For the same compound, the z-score in test [14] was -0.0318; in test [15], 0.554; in test [16], 2.48; in test [17] it was -0.194 (inactive); in test [18], -0.417; in test [19], 0.535. The z-score in [20] was 1.34 (inactive). The same compound came in with a composite z-score in [2] of 0.119.
